Many of the other results were omitted from the sample, so hits are more common in it than they were.
Pf Dd2 inh: qHTS Primary assay for Inhibitors of Plasmodium falciparum Dd2 growth in vitro. P. falciparum Dd2 growth, SYBR Green, 72 h. Potency, µM (top dose mostly 28.9 µM), for the others: top-dose activity, negative = inhibition, usual class: inhibitors. 120,000 compounds, 4.3% hits; active means well fitted inhibition curve with a large enough effect;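 further: plate controls were DMSO vehicle for no effect and reference drug for full effect; nearly all actives have a fitted effect of over 65% in size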
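Readout: SYBR Green fluorescence, 485 nm excitation, 535 nm emission, after ~16 h lysis at 37C. Before that, Dd2-infected red cells (2.5% hematocrit) grew 72 h with compound, 29 uM top final concentration.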
Active calls of the source: *; [ ] = dose if it differs, or a comment. Potency means the concentration at half of the fitted maximal effect.

Results for Cc1noc([C@@H]2CN(C3CCN(Cc4ccccc4)CC3)C[C@H]2CO)n1 ?
Pf Dd2 inh: -10%

Results for CCNC(=O)N1CCCC(c2noc(COc3ccccc3)n2)C1 (stereo not drawn) ?
Pf Dd2 inh: -12%

Results for O=C(Nc1cccc(F)c1)N1CCC(n2cnnc2C2CC2)C1 (stereo not drawn) ?
Pf Dd2 inh: -6%

How did COCCN1C[C@H]2CN(C(=O)NCc3ccccc3)CCN2C1=O do in these assays?
Pf Dd2 inh: -9%[44.1 µM]

Results for Cc1ccc(-n2ncc(C(=O)NCc3ccc4c(c3)OCO4)c2C2CCN(C(=O)OC(C)(C)C)CC2)cc1C ?
Pf Dd2 inh: -13%

How did CCN1CCC(N(Cc2ccc(F)cc2)C(=O)Nc2cccc(C(F)(F)F)c2)CC1 do in these assays?
Pf Dd2 inh: 13µM*

How did COc1ccccc1NC(=O)CSc1nnc(-c2cccc(Cl)c2)o1 do in these assays?
Pf Dd2 inh: 10%

How did COc1ccc(CN2Cc3cc(NC(=O)c4c(F)cccc4F)ccc3OCC2=O)c(OC)c1 do in these assays?
Pf Dd2 inh: inactive

How did O=c1[nH]c(C2CCCN(Cc3ccccc3)C2)nn1-c1ccc(Cl)cc1 (stereo not drawn) do in these assays?
Pf Dd2 inh: inactive

Results for CCOc1ccccc1-c1nccn1C1COc2ccccc2C1 (stereo not drawn) ?
Pf Dd2 inh: -12%

Results for N[C@@H]1CCN(Cc2ccccc2OCc2ccc(Cl)cc2)C[C@H]1O ?
Pf Dd2 inh: 4.5µM*

Results for COCCn1cc(CN2CCc3ccccc3C2)ccc1=O ?
Pf Dd2 inh: inactive

What do the screens show for `CCOCCn1cc(C2CCN(S(=O)(=O)c3ccc(Cl)cc3Cl)CC2)c2ccccc21`?
Pf Dd2 inh: -9%

Results for COCCc1noc([C@@H]2CN(C3CCCCC3)C[C@H]2CO)n1 ?
Pf Dd2 inh: inactive

How did COc1ccc(OCc2nc3c(n2Cc2ccccc2)C(=O)N(CC2CC2)CCN3)cc1OC do in these assays?
Pf Dd2 inh: -12%

How did O=C(O)c1cccc(C2CCCN(C(=O)Cc3cc(F)c(F)c(F)c3)C2)c1 (stereo not drawn) do in these assays?
Pf Dd2 inh: -27%

Results for Cn1cnc(S(=O)(=O)N2CCC3(CC2)CC(CC(=O)NC2CC2)CCO3)c1 (stereo not drawn) ?
Pf Dd2 inh: -33%

How did O=C(NCc1ccccc1F)c1noc(-c2ccc(F)cc2)n1 do in these assays?
Pf Dd2 inh: 45%

Results for Cc1ccc(-c2cc3c(=O)n(CCNC(=O)c4ccc(N(C)C)cc4)ccn3n2)c(C)c1 ?
Pf Dd2 inh: 10µM*

What do the screens show for `COc1ccccc1-n1c(=O)[nH]c2cccnc21`?
Pf Dd2 inh: -16%[44.1 µM]

How did COc1ccc(C(=O)N2CCCCCCNC(=O)CC2)cc1F do in these assays?
Pf Dd2 inh: -8%

Results for O=C(NCc1ccccc1)c1ccc2c(c1)OCCN(c1ccccc1)C2 ?
Pf Dd2 inh: inactive

Results for CN(CCc1ccccn1)C(=O)c1cn(CCN2CCNCC2)nn1 ?
Pf Dd2 inh: 1%

How did Cc1cccc(Nc2c3c(nc4nncn24)CCC3)c1 do in these assays?
Pf Dd2 inh: 44%

Results for O=S(=O)(c1cc(F)cc(F)c1)N1CCCC1c1nncn1Cc1ccncc1 (stereo not drawn) ?
Pf Dd2 inh: 1%

Results for CN1CCc2c([nH]c3ccccc23)C12CCN(S(=O)(=O)c1cccnc1)CC2 ?
Pf Dd2 inh: 4.5µM*

Results for CCSc1ncc(CN2CC[C@@H](NC(=O)c3cnccn3)[C@H](O)C2)cn1 ?
Pf Dd2 inh: -10%

Results for Cc1ccccc1-n1nc(C)c([C@H]2C=C[C@@H](OC(=O)N[C@H](C)c3ccccc3)C2)c1C ?
Pf Dd2 inh: -8%[44.1 µM]

How did Cc1csc(Nc2ccc3ncn(Cc4ccccc4)c(=O)c3n2)n1 do in these assays?
Pf Dd2 inh: 11µM*

Results for CCOc1ccccc1N1CCN(C(=O)CCn2ccn3nc4c(c3c2=O)CCCC4)CC1 ?
Pf Dd2 inh: -7%

What do the screens show for `CN(CC(=O)N1CCc2c(c(-c3nncn3Cc3ccccc3)nn2C)C1)S(=O)(=O)c1cnc[nH]1`?
Pf Dd2 inh: -15%

How did Cc1ccc(CN2C(=O)NC3(CCN(C(=O)c4ccncc4)CC3)C2=O)cc1 do in these assays?
Pf Dd2 inh: 8%

What do the screens show for `O=C(COc1ccc(Cl)cc1)Nc1ccc(-c2nnc3n2CCCC3)cc1`?
Pf Dd2 inh: inactive

What do the screens show for `COc1ccccc1Cn1ccn(CC(=O)Nc2c(C)cc(C)cc2C)c(=O)c1=O`?
Pf Dd2 inh: 10%

How did Cn1ccnc1CNC(=O)C[C@@H]1C[C@H]2O[C@H](CNC(=O)NC3CCCCC3)[C@@H](O)[C@H]2O1 do in these assays?
Pf Dd2 inh: 2%

Screening results from PubChem.
